SW480 rereplic – A quantitative high throughput screen for small molecules that induce DNA re-replication in SW480 colon adenocarcinoma cells; SW480 DNA re-replication, Hoechst DNA content imaging, 48 h; Potency, µM (highest dose often 46.1 µM), usual class: activators; 340,000 tested, 1.8% active; AID 624297, 2012; further: nearly all actives have a fitted effect of over 55% in size
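Treated cells incubate 48 hr (37 C, 5% CO2), are stained 40 min with Hoechst, and nuclear fluorescence is enumerated; a rise in nuclei with high DNA signal marks re-replication.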
Integrin act MD – qHTS for Activators of Integrin-Mediated Alleviation for Muscular Dystrophy; AID 624291, 2012; alpha7betagal myoblasts, beta-gal FDG fluorescence, 48 h; Potency, µM (doses to about 38.3 µM), usual class: activators; 350,000 tested, 0.064% active; further: nearly all actives have a fitted effect of over 60% in size
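alpha7betagal+/- myoblasts (passage 13, 250/well) treated 48 h at 37C with compounds at 1:260 dilution of DMSO stock. Lysed, then beta-galactosidase activity read as FDG fluorescence (ex 480/em 540) after 30 min, with pre-read for autofluorescence.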
Mito fusion act – qHTS Assay for Small Molecule Inhibitors of Mitochondrial Division or Activators of Mitochondrial Fusion; S. cerevisiae fusion-defective mutant growth rescue, CellTiterGlo 48 h; Potency, µM (series often up to 46.1 µM), most hits filed as activators; 320,000 tested, 0.23% active; further: nearly all actives have a fitted effect of over 45% in size
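Temperature-sensitive fusion-defective S. cerevisiae (e.g. fzo1-1, mgm1-5) were grown with compound in YPEG medium (3% ethanol, 3% glycerol) for 48 hours at 37C. Growth rescue was measured as viability by CellTiterGlo luminescence after 10 minutes at ambient.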
A-T KAP1 phos – qHTS Assay for Identifying a Potential Treatment of Ataxia-Telangiectasia; F2112 A-T fibroblasts, KAP-1 phosphorylation AlphaLISA; neocarzinostatin DNA damage 30 min before lysis; Potency, µM (doses to about 57.5 µM), most hits filed as activators; 320,000 tested, 0.19% active; AID 485349, 2010; further: nearly all actives have a fitted effect of over 45% in size
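hTERT-immortalized A-T patient fibroblasts (F2112), 500 cells/well in OPTI-MEM, 1% FBS, got compounds for 60 min, then NCS for 30 min at 37C. Lysates were then assayed for phospho-KAP-1 by AlphaLISA (anti-pKAP1 donor, anti-KAP1 acceptor beads), 6 hr at 25C.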
MCF10A rerep – A quantitative high throughput screen for small molecules that induce DNA re-replication in MCF 10a normal breast cells. 350,000 tested, 2.9% active. MCF 10A DNA re-replication, Hoechst nuclear intensity, 48 h. Potency, µM (series often up to 46.1 µM), usual class: activators; further: nearly all actives have a fitted effect of over 50% in size
Each line names hits and unclear results; the compound was inactive in the other large screens. In the library only some 4.2% were active in any assay of this set; here they are far more common. The call rests on the fitted dose curve; in most records, active means well fitted activation curve with a large enough effect; inconclusive means small, poorly fitted or top-dose-only effect; inactive means no such curve, though single readings can be large or run the other way.

CCOc1ccc(-n2nnnc2SCC(=O)NNC(=O)c2ccco2)cc1	none
COc1ccc(-c2ccc(CCC(=O)O)n2-c2ccccc2O)cc1	SW480 rereplic 20.6µM, A-T KAP1 phos inconclusive, MCF10A rerep 1.84µM
CCCNS(=O)(=O)c1cccc(C(=O)OCc2cc(=O)oc3cc(OC)ccc23)c1	SW480 rereplic inconclusive, Mito fusion act inconclusive, MCF10A rerep 7.3µM
Cc1ccc(N(CC(=O)O)S(C)(=O)=O)cc1	Mito fusion act inconclusive
NC1=NC2(CCCCC2)N=C(Nc2ccc(F)cc2F)N1	none
CC1CCC(C(C)C)C(OC(=O)COC(=O)c2cc(O)ccc2N)C1 (stereo not drawn)	SW480 rereplic 26µM, MCF10A rerep 23µM
COc1ccc(-c2nc(NC(=O)c3c(C)noc3C)sc2C)cc1	none
COC(=O)[C@@]1(Cc2ccc(OC)cc2)[C@@H]2C(=CC(=O)[C@H]2CC(=O)C(=O)N(C)C)CN1C(=O)c1ccccc1	SW480 rereplic inconclusive, MCF10A rerep inconclusive
CCCS(=O)(=O)Nc1ccc(Nc2c3ccccc3nc3ccccc23)c(OC)c1	SW480 rereplic 7.3µM (no result: Mito fusion act, A-T KAP1 phos)
Nc1n[nH]c(N)c1N=Nc1cccc(C(F)(F)F)c1	MCF10A rerep inconclusive
Cc1ccc(Cl)cc1Nc1nc(-c2sc(NC(=O)c3ccco3)nc2C)cs1	MCF10A rerep 21µM
CN(C)c1ccc(C(=O)c2ccc(N(C)C)c3ccccc23)cc1	SW480 rereplic 0.411µM, MCF10A rerep 0.206µM (no result: A-T KAP1 phos)
O=Cc1cn(CC(O)Cn2cc(C=O)c3ccccc32)c2ccccc12	none
CC(=O)c1sc(NC(=O)c2cc3c(C)nn(-c4ccccc4)c3s2)nc1C	none
O=C(C1COc2ccccc2O1)N1CCN(Cc2ccc3c(c2)OCO3)CC1 (stereo not drawn)	none
O=C(c1ccc(OCCCc2cnc[nH]2)cc1)C1CC1	none (no result: SW480 rereplic, Integrin act MD, A-T KAP1 phos, MCF10A rerep)
COc1ccc(NCC(=O)Nc2c(C)cccc2C)cc1S(=O)(=O)N1CCOCC1	none (no result: SW480 rereplic, Mito fusion act, A-T KAP1 phos, MCF10A rerep)
CCCN1CCC(=NNc2ccc(S(=O)(=O)N3CCOCC3)cc2[N+](=O)[O-])CC1	SW480 rereplic 7.3µM, MCF10A rerep 7.3µM
C=CCNC(=O)CN1CCN(C(c2ccccc2)c2ccccc2)CC1	MCF10A rerep inconclusive
Cc1cc(NC(=O)CSc2nc3c(cc2C#N)CCC3)no1	SW480 rereplic 14.6µM, MCF10A rerep inconclusive
O=C(NCCc1ccccc1)c1cccnc1N1CCCCCC1	MCF10A rerep 26µM
CCN(CC)CCCN(Cc1cc2cc(OC)ccc2[nH]c1=O)C(=O)Nc1ccc(F)cc1	SW480 rereplic inconclusive, MCF10A rerep 2.9µM (no result: A-T KAP1 phos)
Cc1nc(N2CCCCC2C)c2c(C)c(C(=O)Nc3cccc(C(F)(F)F)c3)sc2n1 (stereo not drawn)	MCF10A rerep 18µM
CCc1nc(C)cc2c1sc1ccccc12	SW480 rereplic inconclusive, A-T KAP1 phos 20µM, MCF10A rerep inconclusive
COC(=O)c1cc(-c2ccc(S(=O)(=O)N3CCCCC3)cc2)c(C(F)(F)F)s1	none
ClCc1nc2ccccc2c2ccccc12	SW480 rereplic 18µM, MCF10A rerep inconclusive
CC(=O)C(=Nc1ccc(Cl)cc1Cl)NNc1cccc(Cl)c1	MCF10A rerep inconclusive
C=C1C(=O)C=C2CN(C(=O)c3ccccc3)[C@@](Cc3ccc(F)cc3)(C(=O)OC)[C@@H]12	SW480 rereplic 1.3µM, MCF10A rerep 3.7µM
COc1cc(OC)cc(C(=O)NCc2ccc(-n3cccc3)cc2)c1	SW480 rereplic inconclusive, Integrin act MD inconclusive, MCF10A rerep inconclusive
O=C(N/N=C/c1cn(-c2ccccc2)nc1-c1cccnc1)c1ccccc1	SW480 rereplic inconclusive, MCF10A rerep 12µM
N#Cc1cc(NCC2CCCO2)c([N+](=O)[O-])cc1C#N (stereo not drawn)	none
COc1ccc(CS(=O)(=O)/C(Cl)=C(/Cl)C(=O)Nc2ccc(OC)nc2)cc1	SW480 rereplic 0.82µM, MCF10A rerep 0.41µM (no result: A-T KAP1 phos)
CC(C)CCOc1ccc(C(=O)N2CCN(c3ncccn3)CC2)cc1	Integrin act MD inconclusive
CC(=O)Cc1nsc(NC(=O)c2ccc(-c3cccc(Cl)c3)o2)n1	SW480 rereplic inconclusive, MCF10A rerep 10µM

Screening results from PubChem.
